Reference: PubChem BioAssay AID434973 (Sanford-Burnham Center for Chemical Genomics, 2010)
Out of some 330,000 compounds screened, about 4,900 (1.5%) were called active.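 Rule for the calls: active = inhibition above about 50% at the single test dose (limit read from the data); inactive = the rest.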 Shown is part of a subset that was picked to be rich in actives.

Target: Sentrin-specific protease 7 (Homo sapiens) (UniProt Q9BQF6)
Test: SENP7 protease inhibitors, primary screen, biochemical, luminescence, uHTS (AID 434973);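 note: plate controls were DMSO with enzyme for no effect and no enzyme buffer wells for full effect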
Conditions: recombinant SENP7, Z-RLRGG-aminoluciferin luminescence, 40 min; at 5 µM; active compounds read high

Compound	inhibition
O=C1CN(C(=O)COC(=O)/C=C/c2ccc(F)cc2)c2ccccc2N1	-6.02% (inactive)
O=C1C(=O)N(CCN2CCOCC2)C(c2cccc(Cl)c2)/C1=C(/O)c1ccc2c(c1)OCO2 (configuration not stated)	0% (inactive)
COc1cc(SC)ccc1C(=O)Nc1nc(C)cs1	101% (active)
COCC1CCN(C(=O)C2CCC(=O)N(Cc3cccc(C(F)(F)F)c3)C2)CC1 (configuration not stated)	9.9% (inactive)
CC(C)n1c(COc2ccccc2)nc2ccccc21	15% (inactive)
O=S(=O)(Nc1ccc2nc(N3CCOCC3)sc2c1)c1ccccc1	-7.76% (inactive)
Cc1ccc(-n2nc(-c3ccco3)cc2C(=O)NCc2cccnc2)cc1	0.29% (inactive)
Cc1ccc2sc(NNC(=O)c3ccc4c(c3)OCCO4)nc2c1C	2.93% (inactive)
Cc1ccc(C(=O)N(CC(=O)NC2CCCC2)c2ccc(F)cc2)s1	-4.07% (inactive)
COc1cc(/C=N/Nc2nc3ccccc3s2)ccc1O	81.9% (active)
Nc1nonc1-c1noc(-c2ccc(Br)o2)n1	9.66% (inactive)
Cc1ccccc1N1CC(c2nc3ccccc3[nH]2)CC1=O (configuration not stated)	4.87% (inactive)
COc1ccc(OC)c2sc(NC(=O)C3COc4ccccc4O3)nc12 (configuration not stated)	-4.59% (inactive)
Cc1ccc(CN2CCN(Cc3ccccc3-c3ccco3)CC2CCO)o1 (configuration not stated)	4.02% (inactive)
COc1ccc(Cc2nnc(SCC(=O)c3cccc([N+](=O)[O-])c3)n2C)cc1	73.6% (active)
Cc1nc(-c2ccc(F)cc2)c(CC(=O)N(C)CC(=O)Nc2c(C)cccc2C)s1	-11.8% (inactive)
Clc1ccc(-c2nc3ccccn3c2CN2CCSCC2)cc1	-5.08% (inactive)
COc1ccc(C(=O)Nc2ccccc2C(=O)N/N=C/c2ccc(O)c(OC)c2)cc1	101% (active)
CCCC(CNC(=O)COC(=O)C1=NNC(=O)CC1)c1ccc(Cl)cc1Cl (configuration not stated)	-4.17% (inactive)
O=[N+]([O-])c1ccccc1N/N=C1\CCc2ccccc21	54% (active)
COc1ccc(NS(=O)(=O)c2cc(C(=O)Nc3ccccc3C(=O)O)ccc2C)cc1	9.65% (inactive)
CCOc1ccc(Oc2nc(C)cc(OC)n2)nn1	-1.32% (inactive)
CNc1nc(Nc2ccc(C)c(Cl)c2)nc(N)c1[N+](=O)[O-]	99.9% (active)
O=C(OCC(=O)N1CCCC1)c1ccco1	-6.82% (inactive)
O=C(COC(=O)CNS(=O)(=O)c1ccc(F)c(F)c1F)NC1CCCC1	4.55% (inactive)

Compound	inhibition
O=c1onc(-c2c(F)cccc2F)n1-c1ccccc1Cl	-2.38% (inactive)
Cc1nc2nc(C)c(NS(=O)(=O)c3ccc(C(C)(C)C)cc3)c(=O)n2[nH]1	-0.191% (inactive)
CC(=O)Nc1ccccc1NC(=O)c1cc(C)cc(C)c1	2.28% (inactive)
COc1ccc(C(=O)Cc2cnn(-c3ccccc3)c2)c(O)c1	5.94% (inactive)
COc1ccc(N2CCN(C(=O)c3cn(C)c4ccc(S(=O)(=O)N5CCOCC5)cc4c3=O)CC2)cc1	8.09% (inactive)
Cc1cc(Nc2ccc(Br)cc2)nc2ccccc12	0.988% (inactive)
COc1cccc(NC(=O)CCNS(=O)(=O)c2ccc3c(c2)oc(=O)n3C)c1	7.4% (inactive)
Clc1ccc(Nc2ccc3ccccc3n2)cc1	89.6% (active)
CC(C)Cc1ccc(S(=O)(=O)N2CCN(C(=O)c3ccco3)CC2)cc1	3.59% (inactive)
N/C(=N\OC(=O)c1ccc([N+](=O)[O-])cc1)c1ccccn1	94.8% (active)
COc1ccccc1OCC(=O)O/N=C(\N)c1ccccn1	7.18% (inactive)
O=C(Nc1ccc(NC(=O)c2ccco2)c(Cl)c1)c1cccc([N+](=O)[O-])c1	52.1% (active)
CCN(CC(=O)Nc1ccc(NC(C)=O)cc1)C(=O)CSC(=S)N1CCCC1	-7.39% (inactive)
CCCC(=O)N(CCN1CCOCC1)c1nc2ccc(OCC)cc2s1	28.1% (inactive)
CNC(=O)c1c(NC(NC(=O)c2ccco2)C(=O)c2ccc(Cl)cc2)sc2c1CCCC2 (configuration not stated)	3.25% (inactive)
C/C(CC(=O)Nc1ccc(N(C)C)cc1)=N\NC(=O)c1ccccc1F	-1.56% (inactive)
Cn1c(CCc2ccccc2)nnc1SCC(N)=O	0.317% (inactive)
O=C(CN1C(=O)NC2(CCCC2)C1=O)NCC1CCCO1 (configuration not stated)	4.93% (inactive)
Cn1c(COc2ccc(Cl)cc2)nc2ccccc2c1=O	-3.98% (inactive)
O=C(COc1nc2ccccc2nc1N1CCOCC1)NCC(F)(F)F	-5.55% (inactive)
O=C(Oc1ccc(-c2nc(-c3ccccn3)no2)cc1)c1ccccc1	99.8% (active)
CCOc1ccc(C(=O)NCC(=O)N2CCCCCCC2)cc1OCC	6.97% (inactive)
COc1ccc(/C=N/NC(=O)c2cc(-c3cccc(C)c3)nc3ccccc23)cc1O	7.7% (inactive)
CCC1C=C(c2ccccc2)C=CN=C1N(CC)CC (configuration not stated)	2.68% (inactive)
CC(C)(C)c1ccc(/C=C/C(=O)NC2CCS(=O)(=O)C2)cc1 (configuration not stated)	5.24% (inactive)

Compound	inhibition
O=C(c1ccc(CS(=O)(=O)c2ccccc2)o1)N1CCN(c2ccccc2)CC1	-0.219% (inactive)
CN(C)S(=O)(=O)c1cc(C(=O)Nc2ccn(C)n2)c(Cl)cc1Cl	-0.713% (inactive)
COc1ccc(-c2[nH]nc(-c3ccccc3)c2-c2nc3ccccc3[nH]2)cc1	1.53% (inactive)
CC(C)n1cnc2c(NCc3ccccc3)cc(OCC3CCN(C)CC3)cc21	52.7% (active)
CSc1cccc(NC(=O)CSc2ccccc2)c1	4.87% (inactive)
S=c1[nH]nc(-c2cc(-c3ccccc3)n[nH]2)n1/N=C/c1c2ccccc2cc2ccccc12	-9.51% (inactive)
Cc1ccc(S(=O)(=O)N(C)C)cc1NC(=O)C(C)OC(=O)c1ccc2ccccc2n1 (configuration not stated)	6.08% (inactive)
COc1cccc(C(=O)Nc2nc3ccc(S(C)(=O)=O)cc3s2)c1	91.1% (active)
CC(=O)Nc1ccc(C(=O)Nc2cccc(S(=O)(=O)NC3=NCCC3)c2)cc1	-0.0847% (inactive)
C/C(=N\NC(=O)c1ccc(C)cc1)C1C(=O)c2ccccc2C1=O	77.1% (active)
Cc1cccc(/C(N)=N/OC(=O)c2ccccc2Cl)c1	98.2% (active)
CCCCCCCCOC1OC(CO)C(O)C(O)C1NC(C)=O (configuration not stated)	-1.17% (inactive)
Cc1noc(C)c1S(=O)(=O)N(C)C[C@H]1Oc2ccc(NC(=O)C3CC3)cc2C(=O)N([C@H](C)CO)C[C@@H]1C	-0.149% (inactive)
Cc1ccc(CNC(=O)Cn2cnc3c(NCc4ccccc4)ncnc32)o1	-4.15% (inactive)
N/C(=N\OC(=O)/C=C/c1ccccc1)c1ccc(Br)cc1	9.06% (inactive)
O=C(COC(=O)C12CC3CC(CC(O)(C3)C1)C2)NC12CC3CC(CC(C3)C1)C2	-5.6% (inactive)
O=C(CN1C(=O)NC2(CCCCC2)C1=O)N1CCN(C(=O)c2cccs2)CC1	-1.61% (inactive)
COc1ccc(C(=O)Nc2ccc(C3(C#N)CCCC3)cc2)cc1OC	95.4% (active)
O=C(O)c1ccc(/C=N/Nc2nc(N3CCCCC3)nc(N3CCCCC3)n2)cc1	-3.32% (inactive)
COc1ccc(N(C(=O)c2snc(C(N)=O)c2N)C(C(=O)NC2CCCC2)c2ccco2)cc1OC (configuration not stated)	-9.37% (inactive)
COc1ccc(NC(=O)NN2CCN(C)CC2)c(OC)c1	0.214% (inactive)
COc1cc(C(=O)OCC(=O)NC23CC4CC(CC(C4)C2)C3)cc(OC)c1OC	7.88% (inactive)
CCOC(=O)C1=NNC2(c3ccc(Cl)cc3)C(=O)N(c3cc(C)cc(C)c3)C(=O)C12 (configuration not stated)	6.05% (inactive)
CCCCn1nc(C(=O)N2CCc3ccccc32)c2ccccc2c1=O	2.25% (inactive)
O=c1ccc2cc(S(=O)(=O)NCCCc3ccccc3)ccc2[nH]1	4.36% (inactive)

Compound	inhibition
Cc1nn(-c2ccccc2)c2c1c(C)c(CCC(=O)NCC1CCCO1)c(=O)n2C (configuration not stated)	-0.922% (inactive)
O=C(COC(=O)c1ccco1)NCc1ccc(Cl)cc1	-0.452% (inactive)
Cc1ccnc(Nc2nc3ccccc3s2)n1	88.5% (active)
CCCCn1c(N)c(N(CCC(C)C)C(=O)CC2OC(=O)c3ccccc32)c(=O)[nH]c1=O (configuration not stated)	0.323% (inactive)
Cc1ccn2cc(-c3nonc3C)cc2c1	4.32% (inactive)
O=C(Nc1ccc(N2CCOCC2)cc1)c1cccc(S(=O)(=O)N2CCOCC2)c1	8.65% (inactive)
Cc1ccnc(N2C(=O)c3ccc([N+](=O)[O-])cc3C2=O)c1	-0.103% (inactive)
Fc1ccc2nc(N3CCCCC3)sc2c1	85.3% (active)
CSc1ccc(/C=N\NC(=O)CC(=O)NC(C)C)cc1	4.98% (inactive)
COc1ccccc1C(CNC(=O)c1cccc(S(=O)(=O)Nc2ccc(F)cc2)c1)N(C)C (configuration not stated)	-6.57% (inactive)
O=C(Nc1cc(=O)[nH]c2ncnn12)c1ccccc1Cl	10.9% (inactive)
O=C(CSC(=S)N1CCOCC1)c1ccccc1	62.7% (active)
O=S(=O)(c1cccc(-c2nnc(SC(F)F)n2-c2ccccc2)c1)N1CCCCC1	1.56% (inactive)
CCN(CC)CCn1c2c(c(SCC(=O)Nc3nc4ccccc4s3)nc1=O)CCCC2	4.47% (inactive)
Cc1noc(C)c1C(=O)NC(C)c1ccc2c(c1)OCO2 (configuration not stated)	1.47% (inactive)
O=C(CN1C(=O)NC(Cc2ccccc2)(Cc2ccccc2)C1=O)NCC1CCCCC1	-0.975% (inactive)
CCOc1ccc(N/C=C/C(=O)c2cc(OC)c(OC)c(OC)c2)cc1	-14.5% (inactive)
CCOc1ccc(NC(=O)CN(C)C(=O)c2cccc(S(=O)(=O)N3CCCC3)c2)cc1OCC	-6.73% (inactive)
COC(=O)c1sccc1NS(=O)(=O)c1ccc(F)cc1F	6.45% (inactive)
COc1ccc(/C=C/c2noc(-c3ccccc3OC(C)=O)n2)cc1	87.9% (active)
CC(C)n1cnc2c(NCc3ccccc3)cc(N[C@@H](CO)Cc3ccccc3)cc21	35.9% (inactive)
Cc1ccc2nc(-c3ccc(Br)cc3)cn2c1	89.3% (active)
